{
  "source": "PubChem BioAssay (Tox21)",
  "note": "Records with an inconclusive call do not appear. Entries that show only a call come without a potency. The source made the active and inactive calls. Calls come from the whole dose curve.",
  "data": [
    {"assay": "cAMP Responsive Elements (CRE) small molecule agonists, cell-based qHTS assay (AID 1963590)", "conditions": "CRE-bla HEK293T, beta-lactamase FRET ratio, 3 h; series mostly up to 92.4 µM", "source_text": "U.S. Tox21 Program National Center for Advancing Translational Sciences [NCATS] Division of Preclinical Innovation [DPI] U.S. Environmental Protection Agency [EPA] National Institutes of Environmental Health Sciences [NIEHS] National Toxicology Program [NTP] U.S. Food and Drug Administration [FDA] Tox21 Assay Overview: CREB (cyclic-AMP Responsive Element Binding Protein) is a cellular transcription factor. It binds to certain DNA sequences called cAMP Responsive Elements (CRE) and regulates the transcription of the genes. […] This cell line can be used to find agonists/antagonists of the cyclic AMP signaling pathway. The activation of the report gene under culture conditions can be detected by fluorescence intensity. This cell line has been used to screen the Tox21 10K compound library to identify agonists that induce oxidative stress.\nTox21 Assay Protocol Summary: CRE-bla Hek 293T cells were suspended in assay medium (DMEM containing 10% dialyzed FBS, 0.1 mM NEAA, 1 mM sodium pyruvate and 25 mM HEPES) and dispensed at 2,000 cells/5 uL /well into 1536-well black wall/clear bottom plates using a Multidrop Combi (ThermoFisher Scientific, Waltham, MA) dispenser. After the assay plates were incubated at 37 C/5% CO2 for 18 hrs, 23 nL of compounds dissolved in DMSO, positive controls or DMSO only was transferred to the assay plate by a pintool workstation (Kalypsys, San Diego, CA). After the plates were incubated at 37 C/5% CO2 for 3 hrs, 1 uL of LiveBLAzer B/G FRET substrate (Invitrogen, Carlsbad, CA) was added to each well using Bioraptr Flying Reagent Dispenser (FRD, Aurora Discovery, San Diego, CA). The plates were incubated at room temperature for 2 h.", "values": [
      {"smiles": "CC(C)C(=O)OCCc1ccccc1", "Potency": "inactive"},
      {"smiles": "CC(Cc1cccc(C(F)(F)F)c1)NCCOC(=O)c1ccccc1", "note": "(stereo not given)", "Potency": "inactive"},
      {"smiles": "c1ccc2c(c1)ccc1c3ccccc3ccc21", "Potency": "inactive"},
      {"smiles": "CCCCCCCCCCCCSCCOCCO", "Potency": "inactive"},
      {"smiles": "CCC[C@@H]1C[C@@H](C(=O)N[C@@H]([C@H]2O[C@H](SC)[C@H](O)[C@@H](O)[C@H]2O)[C@@H](C)O)N(C)C1", "Potency": "inactive"},
      {"smiles": "COc1ccc(COC=O)cc1", "Potency": "inactive"},
      {"smiles": "CC(C)c1ccc2cc(C(C)C)ccc2c1", "Potency": "inactive"},
      {"smiles": "CCC(C)O", "note": "(stereo not given)", "Potency": "inactive"},
      {"smiles": "CC(C)NCC(O)COc1ccc(CC(N)=O)cc1", "note": "(stereo not given)", "Potency": "inactive"},
      {"smiles": "O=C(O)CNC(=O)c1ccccc1", "Potency": "inactive"},
      {"smiles": "Nc1ccn([C@H]2CS[C@@H](CO)O2)c(=O)n1", "Potency": "inactive"},
      {"smiles": "Cc1ccc(C=O)cc1C", "Potency": "inactive"},
      {"smiles": "Cc1c(C(=O)O)c(O)cc2c1C(=O)c1c(O)c([C@@H]3O[C@H](CO)[C@@H](O)[C@H](O)[C@H]3O)c(O)c(O)c1C2=O", "Potency": "inactive"},
      {"smiles": "COc1ccccc1N1CCN(CC(O)COc2cccc3ccccc23)CC1", "note": "(stereo not given)", "Potency": "inactive"},
      {"smiles": "CC(=O)N(CC(O)CO)c1c(I)c(C(=O)NCCO)c(I)c(C(=O)NCC(O)CO)c1I", "note": "(stereo not given)", "Potency": "inactive"},
      {"smiles": "BrCCOc1ccccc1", "Potency": "inactive"},
      {"smiles": "O=C=NC1CCC(CC2CCC(N=C=O)CC2)CC1", "note": "(stereo not given)", "Potency": "inactive"},
      {"smiles": "CC(N)=O", "Potency": "inactive"},
      {"smiles": "COc1cc(OC)c2ccc(=O)oc2c1", "Potency": "inactive"},
      {"smiles": "O=C(CN1CCNCC1)NC1CCCCC1", "Potency": "inactive"},
      {"smiles": "Oc1cccc2c(O)cccc12", "Potency": "inactive"},
      {"smiles": "O=C(O)CCc1nc2ccccc2[nH]1", "Potency": "inactive"},
      {"smiles": "CC(C)(CO)C(O)C(=O)NCCCO", "note": "(stereo not given)", "Potency": "inactive"},
      {"smiles": "CN(C)c1ccc(C=O)cc1", "Potency": "inactive"},
      {"smiles": "CC(C)C(O)(c1ccc(OC(F)(F)F)cc1)c1cncnc1", "note": "(stereo not given)", "Potency": "inactive"},
      {"smiles": "NCCc1ccn[nH]1", "Potency": "inactive"},
      {"smiles": "CCN(Cc1cccc(S(=O)(=O)O)c1)c1ccc(C(=C2C=CC(=[N+](CC)Cc3cccc(S(=O)(=O)O)c3)C=C2)c2ccc(O)cc2S(=O)(=O)[O-])cc1", "Potency": "inactive"},
      {"smiles": "CCCCCCCCCCCC(=O)[O][Sn]([CH2]CCC)([CH2]CCC)[O]C(=O)CCCCCCCCCCC", "Potency": "inactive"},
      {"smiles": "CCOC(=O)C1=C[C@]2(CC)CCCN3CCc4c(n1c1ccccc41)[C@@H]32", "Potency": "inactive"},
      {"smiles": "CCCCCCCCCCCCN(CCCCCCCCCCCC)CCCCCCCCCCCC", "Potency": "inactive"},
      {"smiles": "C=CC(=C)CCCC(C)(C)OC(C)=O", "Potency": "inactive"},
      {"smiles": "O=S(=O)(O)c1ccc(Nc2nc(Nc3ccc(/C=C/c4ccc(Nc5nc(Nc6ccc(S(=O)(=O)O)cc6)nc(N(CCO)CCO)n5)cc4S(=O)(=O)O)c(S(=O)(=O)O)c3)nc(N(CCO)CCO)n2)cc1", "Potency": "inactive"},
      {"smiles": "CCCCCCCCCCCCN1CCCCCC1=O", "Potency": "inactive"},
      {"smiles": "O=C(CC(=O)C(F)(F)F)c1ccccc1", "Potency": "inactive"},
      {"smiles": "CCN(CC)CCNc1ccc(CO)c2sc3ccccc3c(=O)c12", "Potency": "inactive"},
      {"smiles": "CCCC/C=C/CCCCO", "Potency": "inactive"},
      {"smiles": "C=Cc1ccc(C=C)cc1", "Potency": "inactive"},
      {"smiles": "CC(=O)Nc1ccccc1O", "Potency": "inactive"},
      {"smiles": "CN(C)CCN(Cc1ccccc1)c1ccccn1", "Potency": "inactive"},
      {"smiles": "O=C1NC(=O)c2cc([N+](=O)[O-])ccc21", "Potency": "inactive"}
    ]}
  ]
}
